About 300 (9.4%) of roughly 3,200 compounds showed activity. This is one part of a sample in which actives are shown more often than they occur.
Tested on: A673/TR/shEF
Assay: cell viability (LOESS-normalised, relative to median of negative controls) (log2 ratio); higher = more viable cells (less compound effect), active = hit call of the paper (over 3 MAD below the median)
Details: treatment time: 72 h
In short: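 Doxycycline, present or absent from 24 h before compounds, was used to induce EWS-FLI1 shRNA knockdown in A673/TR/shEF Ewing sarcoma cells at 1,500 per well in 384-well plates. Cells then received library compounds at two or more concentrations, or DMSO controls, for three days. Viability was measured by CellTiter-Glo luminescence on an Envision reader, and per-plate LOESS correction, division by the negative-control median and log2 transformation followed.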

[1] = 0.25 µM, library screen: screen2, EWS-FLI1 expression: high (no doxycycline)
[2] = 0.25 µM, library screen: screen2, EWS-FLI1 expression: low (doxycycline-induced shRNA knockdown)
[3] = 2.5 µM, library screen: screen2, EWS-FLI1 expression: high (no doxycycline)
[4] = 2.5 µM, library screen: screen2, EWS-FLI1 expression: low (doxycycline-induced shRNA knockdown)
[5] = 0.25 µM, library screen: screen1, EWS-FLI1 expression: high (no doxycycline)
[6] = 0.25 µM, library screen: screen1, EWS-FLI1 expression: low (doxycycline-induced shRNA knockdown)
[7] = 2.5 µM, library screen: screen1, EWS-FLI1 expression: high (no doxycycline)
[8] = 2.5 µM, library screen: screen1, EWS-FLI1 expression: low (doxycycline-induced shRNA knockdown)

Measured: cell viability (log2)

Oc1cc2c(cc1O)[C@H]1c3ccccc3CN[C@@H]1CC2
inactive: [1] 0.0852 | [2] -0.0099 | [3] 0.117 | [4] 0.00998

CC(C)N(CCC(C(N)=O)(c1ccccc1)c1ccccn1)C(C)C (stereo not given)
inactive: [5] 0.118 | [6] 0.068 | [1] 0.102 | [2] 0.0965 | [7] 0.167 | [8] 0.146 | [3] 0.0737 | [4] 0.0918

O=S1OCC2C(CO1)C1(Cl)C(Cl)=C(Cl)C2(Cl)C1(Cl)Cl (stereo not given)
inactive: [5] 0.126 | [6] 0.0993 | [7] 0.0998 | [8] -2.97

COc1ccc(CCN)cc1O
inactive: [1] 0.19 | [2] 0.105 | [3] 0.0411 | [4] 0.0823

CC1(C)C2C[C@@H](O)[C@]3(C)C(CC[C@@]4(C)[C@H](c5ccoc5)OC(=O)[C@H]5O[C@]543)[C@@]2(C)[C@@H](O)C[C@H]1O (stereo not given in full)
inactive: [5] 0.0675 | [6] 0.0959 | [7] 0.135 | [8] 0.0584

C[N+]1(C)[C@H]2CC(OC(=O)C(CO)c3ccccc3)C[C@H]1[C@H]1O[C@H]12 (stereo not given in full)
inactive: [1] 0.258 | [2] 0.0872 | [3] 0.133 | [4] -0.00973

CO[C@H]1[C@H](O)[C@H](O[C@H]2CC[C@@]3(C)[C@H](CC[C@@H]4[C@@H]3CC[C@]3(C)[C@@H](C5=CC(=O)OC5)CC[C@]43O)C2)O[C@@H](C)[C@@H]1O
inactive: [5] 0.0843 | [6] 0.064
active: [7] -4.02 | [8] -4.27

CO[C@H]1[C@H](O)[C@H](O[C@H]2CC[C@@]3(C=O)[C@H](CC[C@@H]4[C@@H]3CC[C@]3(C)[C@@H](C5=CC(=O)OC5)CC[C@]43O)C2)O[C@@H](C)[C@@H]1O
active: [5] -3.17 | [6] -3.22 | [7] -3.52 | [8] -4.22

C[C@@H]1[C@H](O)[C@@H](C)/C=C/C=C/CC/C=C/C=C/C=C/C=C/C(O[C@H]2O[C@H](C)[C@@H](O)[C@H](N)[C@@H]2O)CC2O[C@](O)(CC(O)C(O)CCC(O)CC(O)CC(O)CC(=O)O[C@H]1C)CC(O)C2C(=O)O (stereo not given in full)
inactive: 0.103 µM, library screen: screen3, EWS-FLI1 expression: high (no doxycycline) 0.0278 | 0.103 µM, library screen: screen3, EWS-FLI1 expression: low (doxycycline-induced shRNA knockdown) 0.00627 | [5] 0.0655 | [6] 0.0679 | 0.308 µM, library screen: screen3, EWS-FLI1 expression: high (no doxycycline) 0.00683 | 0.308 µM, library screen: screen3, EWS-FLI1 expression: low (doxycycline-induced shRNA knockdown) 0.0137 | 0.926 µM, library screen: screen3, EWS-FLI1 expression: high (no doxycycline) 0.00828 | 0.926 µM, library screen: screen3, EWS-FLI1 expression: low (doxycycline-induced shRNA knockdown) 0.0539 | [7] 0.133 | [8] 0.104 | 2.8 µM, library screen: screen3, EWS-FLI1 expression: high (no doxycycline) -0.00919 | 2.8 µM, library screen: screen3, EWS-FLI1 expression: low (doxycycline-induced shRNA knockdown) 0.0174 | 8.3 µM, library screen: screen3, EWS-FLI1 expression: high (no doxycycline) 0.0134 | 8.3 µM, library screen: screen3, EWS-FLI1 expression: low (doxycycline-induced shRNA knockdown) 0.0644 | 25 µM, library screen: screen3, EWS-FLI1 expression: high (no doxycycline) 0.0075 | 25 µM, library screen: screen3, EWS-FLI1 expression: low (doxycycline-induced shRNA knockdown) 0.0194

CN=C1CN(O)C(c2ccccc2)=c2cc(Cl)ccc2=N1
inactive: [5] 0.0853 | [6] 0.0654 | [7] 0.0997 | [8] 0.0898

CCN1C[C@]2(C)CC[C@H](OC)[C@@]34C1[C@]1(OCO[C@@]15C[C@H](OC)[C@H]1C[C@]3(O)[C@@H]5[C@H]1OC)[C@@H](OC(C)=O)[C@H]24
inactive: [5] 0.0895 | [6] 0.0208 | [7] 0.12 | [8] 0.0444

C=CCN1CC[C@]23c4c5ccc(O)c4O[C@@H]2/C(=N/N=C2\CC[C@@]4(O)C6Cc7ccc(O)c8c7[C@@]4(CCN6CC=C)[C@@H]2O8)CC[C@@]3(O)C1C5
inactive: [1] 0.27 | [2] 0.119 | [3] 0.0736 | [4] 0.0511

S=C=NCc1ccccc1
inactive: [5] 0.0421 | [6] 0.0817 | [7] 0.0546 | [8] 0.123

CCOP(=S)(OCC)Oc1ccc2c(C)c(Cl)c(=O)oc2c1
inactive: [5] -0.0154 | [6] -0.0116 | [7] 0.000589 | [8] -0.0198

COc1c2c(cc3c1OCO3)CC[N+](C)=C2
inactive: [5] 0.122 | [6] 0.157 | [7] 0.0941 | [8] 0.18

COc1ccc(C(=O)OC2CCC3(C)C4CCC5[C@]6(O)C[C@H](O)[C@@]7(O)C(CN8CC(C)CCC8[C@@]7(C)O)[C@]6(O)C[C@@]53O[C@]24O)cc1OC (stereo not given in full)
inactive: [5] 0.0564 | [6] 0.0531 | [7] 0.0896 | [8] 0.133

S=C=Nc1cccc(C2(N3CCCCC3)CCCCC2)c1
inactive: [1] 0.168 | [2] 0.105 | [3] 0.16 | [4] 0.118

NCCCP(=O)(O)O
inactive: [1] 0.138 | [2] 0.0766 | [3] 0.114 | [4] 0.116

O=C1C=CC(=O)c2c(O)cccc21
active: 25 µM, library screen: screen2, EWS-FLI1 expression: high (no doxycycline) -0.0924 | 25 µM, library screen: screen2, EWS-FLI1 expression: low (doxycycline-induced shRNA knockdown) -0.0926
inactive: 0.025 µM, library screen: screen2, EWS-FLI1 expression: high (no doxycycline) 0.123 | 0.025 µM, library screen: screen2, EWS-FLI1 expression: low (doxycycline-induced shRNA knockdown) 0.0947 | [5] 0.185 | [6] 0.0663 | [1] 0.0843 | [2] 0.00401 | [7] 0.153 | [8] 0.0956 | [3] 0.273 | [4] 0.125
